Screening results: PubChem BioAssay, National Center for Advancing Translational Sciences (NCATS)
GLA spleen mod: alpha-galactosidase A (human) modulation; P06280; human spleen homogenate, 4MU-alpha-Gal fluorescence, 40 min; Potency, µM (top dose mostly 80 µM), inactives show at the top dose activity change, negative = inhibition, hits mostly inhibitors; hit rate 0.008% among 240,000; AID 2107;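 also: potency is read from the fitted curve at half-maximal effect; 0% = enzyme with vehicle and -100% = no enzyme basal signal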
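qHTS titration in buffer at pH 5.0. Alpha-galactosidase activity in spleen homogenate was measured via 4-methylumbelliferone release from 1 mM fluorogenic substrate after 40 min at 37C and a pH 10 stop. AC50 came from Hill fits of control-normalized data.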
aGlu spleen mod: lysosomal alpha-glucosidase (human) modulation; human spleen homogenate, 4-MU-alpha-glucoside fluorescence; AID 2112; hit rate 0.006% among 240,000; Potency, µM (highest dose often 79.9 µM), without a hit: at the highest dose activity change, negative = inhibition, usual class: inhibitors; P10253;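 also: potency is read from the fitted curve at half-maximal effect; 0% = enzyme with vehicle and -100% = no enzyme basal signal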
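Human spleen homogenate (1 ug) incubated with compounds and 1 mM 4-methylumbelliferyl-alpha-D-glucopyranoside in pH 5.0 citrate/phosphate buffer, 37 C, 40 min. Stopped at pH 10; 4-MU fluorescence (Ex 365/Em 440 nm); AC50 by Hill fit.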
GLA inh pH 4.5: alpha-galactosidase A (human) inhibition, pH 4.5; P06280; purified enzyme, 4-MU-alpha-Gal fluorescence, pH 4.5; activity change, negative = inhibition, % at 105 µM; 230,000 tested, under 10 active; AID 1467;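 also: 0% = full activity with enzyme and -100% = basal without enzyme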
Target sequence (P06280 whole entry, looked up): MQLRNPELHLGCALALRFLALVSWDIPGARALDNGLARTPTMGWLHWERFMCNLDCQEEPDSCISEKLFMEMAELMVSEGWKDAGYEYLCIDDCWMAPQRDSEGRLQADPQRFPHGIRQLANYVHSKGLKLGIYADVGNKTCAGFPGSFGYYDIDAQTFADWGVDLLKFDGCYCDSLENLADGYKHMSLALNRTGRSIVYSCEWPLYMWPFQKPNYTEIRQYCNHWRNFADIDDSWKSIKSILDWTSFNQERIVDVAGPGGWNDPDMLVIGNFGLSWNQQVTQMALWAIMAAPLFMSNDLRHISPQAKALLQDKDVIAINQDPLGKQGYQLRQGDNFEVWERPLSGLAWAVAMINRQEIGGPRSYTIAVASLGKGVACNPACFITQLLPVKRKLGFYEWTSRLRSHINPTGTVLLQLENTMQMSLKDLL
GAA inhib: blocks human lysosomal alpha-glucosidase. purified human GAA, 4-MU-alpha-glucoside fluorescence. Potency, µM (doses to about 76.9 µM), for inactives: at the top dose activity change, negative = inhibition, usual class: inhibitors. hit rate 0.005% among 200,000;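 also: potency is read from the fitted curve at half-maximal effect; plate controls were uninhibited enzyme wells for no effect and no-enzyme background for full effect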
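Human enzyme at 4 nM with 400 uM 4-methylumbelliferyl-alpha-D-pyranoside, citrate/phosphate buffer pH 5.0, 0.005% Tween-20, 20 min at room temperature. Compounds up to 77 uM. 4-MU fluorescence (Ex 365/Em 440) read after NaOH/glycine stop; AC50 from Hill fit.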
GAA glycogen mod: inhibitors or activators of human alpha-glucosidase glycogen cleavage; Potency, µM (series often up to 76.4 µM), for inactives: at the top dose activity change, negative = inhibition, most hits filed as inhibitors; P10253; AID 2100; hit rate 0.38% among 300,000; recombinant GAA, glycogen substrate, Amplex Red glucose oxidase fluorescence;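 also: potency is read from the fitted curve at half-maximal effect; 0% = full enzyme reaction and -100% = no-enzyme basal signal; the screen sought inhibitors and activators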
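Recombinant enzyme (4 nM final) with compounds titrated up to 77 uM and bovine liver glycogen (30 ug) in citrate pH 5.0, 0.01% Tween-20, 37 C 40 min. Released glucose detected by Amplex Red/glucose oxidase (Ex 573/Em 610); AC50 from Hill fits.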
Starred values were filed as active, the others as inactive; ? = inconclusive; . = not tested or not shown; [ ] = dose if it differs, or a comment. In the library only some 0.4% were active in any assay of this set; here they are far more common. Calls follow the shape of the dose curve; as a rule, active = well fitted curve in the direction sought with a large enough effect; inconclusive = small, poorly fitted or top-dose-only effect, or another doubt; inactive = no such curve, though single readings can be large; an effect the other way counts as inactive or inconclusive.

SMILES | GLA spleen mod | aGlu spleen mod | GLA inh pH 4.5 | GAA inhib | GAA glycogen mod
CC(C)NC(=S)N/N=C/c1c[nH]c2ccccc12 | 6% | 7% | -13 | -1% | -3%
Cc1ccn2c(C(=O)NN=C3CCCCCCC3)c(C)nc2c1 | -4% | 3% | 0 | 11% | 40µM*
CSCC[C@H](NC(=O)[C@H](CC(C)C)NC(=O)[C@H](Cc1c[nH]c2ccccc12)NC(=O)[C@H](CCC(N)=O)NC(=O)[C@@H](NC(=O)[C@H](Cc1ccccc1)NC(=O)[C@H](CC(=O)O)NC(=O)[C@H](CCC(N)=O)NC(=O)[C@H](C)NC(=O)[C@H](CCCNC(=N)N)NC(=O)[C@H](CCCNC(=N)N)NC(=O)[C@H](CO)NC(=O)[C@H](CC(=O)O)NC(=O)[C@H](CC(C)C)NC(=O)[C@H](Cc1ccc(O)cc1)NC(=O)[C@H](CCCCN)NC(=O)[C@H](CO)NC(=O)[C@H](Cc1ccc(O)cc1)NC(=O)[C@H](CC(=O)O)NC(=O)[C@H](CO)NC(=O)[C@@H](NC(=O)[C@H](Cc1ccccc1)NC(=O)[C@@H](NC(=O)CNC(=O)[C@H](CCC(N)=O)NC(=O)[C@H](CO)NC(=O)[C@@H](N)Cc1cnc[nH]1)[C@@H](C)O)[C@@H](C)O)C(C)C)C(=O)N[C@@H](CC(N)=O)C(=O)N[C@H](C(=O)O)[C@@H](C)O | 0% | 5% | . | . | .
CCOC(=O)N1CCN(/[N+]([O-])=N/Oc2ccc([N+](=O)[O-])cc2[N+](=O)[O-])CC1C (stereo not given) | -12% | -5% | . | . | .
O=C(O)Cc1ccc2ocnc2c1 | 4% | -6% | -1 | 2% | 22µM*
Cc1c(NCc2cc(Cl)ccc2O)c(=O)n(-c2ccccc2)n1C | -2% | -3% | 6 | 11% | 13µM*
c1ccc(-c2ccc(N3CCCC4(CCNCC4)C3)cc2)cc1 | -3% | -3% | . | . | .
COc1ccc(N2C(=O)CC(Nc3ccc(N4CCOCC4)cc3)C2=O)c(OC)c1 (stereo not given) | 4% | -4% | 10 | ? | ?
CC(C)(C)c1ccc(OCC2CO2)cc1 (stereo not given) | 1% | 2% | . | . | .
CC(=O)Nc1ccc(Nc2nc3c(S(=O)(=O)c4cccc(Cl)c4)nnn3c3ccsc23)cc1 | . | . | . | . | 15%[76.3 µM]
N#Cc1ccc(N2CCN(S(=O)(=O)c3ccc4c(c3)CC(=O)N4)CC2)cc1 | . | . | . | . | 6.5µM*
O=C(N/N=C/c1ccc(O)c(O)c1)c1ccc(CSc2cccc3cccnc23)cc1 | -2% | -5% | -2 | -8% | 14µM*
CCCCC/C=C\C/C=C\C=C\[C@@H](O)C/C=C\CCCC(=O)O | -2% | 1% | -2 | . | .
Cc1ccc(-n2nc(C)c3c2OC(N)=C(C#N)C3c2ccco2)cc1 (stereo not given) | 0% | -6% | -5 | 2% | ?
CC(C)c1ccc(Nc2c(-c3ccccn3)nc3ccccn23)cc1 | . | . | . | . | 5.6µM*
CC(C)[C@H](NC(=O)[C@@H](Cc1c[nH]c2ccccc12)NC(=O)[C@H](Cc1ccc(O)cc1)NC(=O)[C@@H](N)CC(=O)O)C(=O)N[C@H](Cc1c[nH]c2ccccc12)C(=O)N[C@H](Cc1c[nH]c2ccccc12)C(=O)N[C@@H](CCCCN)C(N)=O | 24% | 4% | . | . | .
O=C(CSc1ncc(C(F)(F)F)cc1Cl)N1CCN(S(=O)(=O)c2ccc(Cl)cc2)CC1 | 11% | -10% | -1 | ? | -6%
COC(=O)c1[nH]c2ccc(F)cc2c1NS(=O)(=O)c1ccc(F)c(C)c1 | -3% | -1% | 1 | -1% | -9%
C=CC1=C2C=C(C3CC3)N(Cc3ccc4c(c3)OCO4)C=C2C(=O)C(C)(OC(=O)c2ccco2)C1=O (stereo not given) | -2%[17.5 µM] | 0%[17.4 µM] | 6 | . | .
Cc1c(N=Cc2ccc(Cl)o2)c(=O)n(-c2ccccc2)n1C | 5% | 2% | -24 | -9% | 4.5µM*
O=C(Nc1ccccn1)C(=O)Nc1ccccn1 | 8% | 4% | -5 | 2% | 7%
O=C1CC(N2CCCCCC2)C(=O)N1c1ccc2c(c1)OCO2 (stereo not given) | 5% | 5% | -2 | -8% | -1%
Cc1ccc(S(=O)(=O)Nc2cc(C)c(O)cc2C)cc1 | 5% | 3% | 3 | 4% | 3.5µM*
Oc1ccc(Cl)cc1N=Cc1sc2ccccc2c1Cl | 7% | 10% | 1 | 5% | 2.8µM*
CC(C)C[C@H](NC(=O)[C@@H]1CCCN1C(=O)[C@H](Cc1ccccc1)NC(=O)[C@H](C)NC(=O)[C@H](CCC(=O)O)NC(=O)[C@H](C)NC(=O)[C@H](CO)NC(=O)[C@H](CCC(=O)O)NC(=O)[C@H](CC(=O)O)NC(=O)[C@H](CCC(=O)O)NC(=O)[C@H](C)NC(=O)CNC(=O)[C@H](CC(N)=O)NC(=O)[C@@H]1CCCN1C(=O)[C@H](Cc1ccc(O)cc1)NC(=O)[C@@H](NC(=O)[C@H](CCCCN)NC(=O)[C@@H](NC(=O)[C@@H]1CCCN1C(=O)[C@@H](N)CCCNC(=N)N)C(C)C)C(C)C)C(=O)N[C@@H](CCC(=O)O)C(=O)N[C@@H](Cc1ccccc1)C(=O)O | -5% | 4% | . | . | .
SMILES | GLA spleen mod | aGlu spleen mod | GLA inh pH 4.5 | GAA inhib | GAA glycogen mod
O=c1c(O[C@@H]2O[C@H](CO)[C@H](O)[C@H](O)[C@H]2O)c(-c2ccc(O)c(O)c2)oc2cc(O)cc(O)c12 | ? | ? | -9 | -6%[15.4 µM] | 6.3µM*
Cc1ccc(-c2cc(C(=O)N3CCN(S(=O)(=O)c4ccc(Br)s4)CC3)[nH]n2)c(C)c1 | . | . | . | . | 8.9µM*
COC(=O)[C@H](Cc1ccccc1)NC(=O)O[C@@H]1C(=O)c2cc(OC)ccc2O[C@H]1c1cccc(OC)c1 | 8% | 0% | -8 | . | .
CCOC(=O)c1[nH]c2ccc(OC)cc2c1NC(=S)N1CCN(c2ccccc2OC)CC1 | 8% | -7% | 7 | 3% | 4µM*
Cc1ccc(S(=O)(=O)NC(=O)Nc2c(C)n(C)n(-c3ccccc3)c2=O)cc1 | -8% | -9% | -2 | -1% | 16µM*
CCCC[C@H](NC(=O)[C@H](CC(C)C)NC(=O)[C@@H](Cc1c[nH]c2ccccc12)NC(=O)[C@H](Cc1ccccc1)NC(=O)[C@@H](Cc1c[nH]c2ccccc12)NC(=O)[C@H](CC(N)=O)NC(=O)[C@@H](Cc1c(Cl)cccc1Cl)NC(=O)[C@@H]1CCCN1C(=O)[C@H](Cc1ccccn1)NC(=O)[C@@H]1CCCN1C(=O)[C@H](N)CCCCNC(=O)c1cccnc1)C(N)=O | -3% | 8% | . | . | .
CCOC(=O)CCN1C(=O)[C@@H]2[C@H]3C(=CC[C@H]2C1=O)C(=O)[C@H]1O[C@H]1[C@H]3O | 3%[17.5 µM] | -20%[17.4 µM] | . | . | .
CCCCCCCC1=Cc2ccccc2C(C(C(C)=O)C(=O)OC)N1C(=O)OC (stereo not given) | 11%[17.5 µM] | 11%[17.4 µM] | -4 | . | .
CCOc1c(Br)cc(CNc2ccc(N3CCOCC3)cc2)cc1OC | -5% | -7% | -4 | . | 35µM*
C[C@H](NC(=O)CNC(=O)[C@@H](NC(=O)[C@H](Cc1ccccc1)NC(=O)CNC(=O)CNC(=O)[C@@H](N)Cc1ccccc1)[C@@H](C)O)C(=O)N[C@@H](CCCN=C(N)N)C(=O)N[C@@H](CCCCN)C(=O)N[C@@H](CO)C(=O)N[C@@H](C)C(=O)N[C@@H](CCCN=C(N)N)C(=O)N[C@@H](CCCCN)C(N)=O | 0% | -2% | . | . | .
Cc1ccn2c(Nc3ccc(C(C)C)cc3)c(-c3cccnc3)nc2c1 | . | . | . | . | 16µM*
COC(=O)CSc1cc([N+](=O)[O-])ccc1NC(=O)OC | 35µM* | -24% | 5 | ? | 5%
Nc1nc(N2CCN(c3ccccc3)CC2)n[nH]1 | 3% | 9% | -3 | 7% | 10µM*
CNC(=S)NNc1nncc2ccccc12 | 2% | 4% | -8 | 14% | 10µM*
O=C(NNc1nc2cc3c(cc2s1)OCCO3)c1ccc(F)cc1 | -5% | 2% | -5 | -7% | 24%
CCS(=O)(=O)Nc1c(C(=O)O)[nH]c2ccccc12 | -3% | -2% | 0 | -7% | 5µM*
CCCCCCCCCCCCCC[C@@H](O)[C@@H](O)[C@H](CO)NC(C)=O | -12% | -15% | . | . | .
COC(=O)C1=C(C(=O)OC)[C@@H]2N(C)c3ccccc3[C@@]23C[C@@H](CO)N(C(=O)c2ccco2)C3=N1 | 0%[17.5 µM] | 3%[17.4 µM] | 5 | . | .
CC(=O)N1CCN(c2ccc(NCc3ccccc3)cc2)CC1 | -2% | -10% | -8 | -3% | 14µM*
Cc1ccc(-c2cc(C3C4C=CCC(C)C4C(=O)N3Cc3ccccc3)ccc2F)cc1 (stereo not given) | -1% | -9% | . | . | .
CC(NC(=O)Nc1ccccc1O)(C(F)(F)F)C(F)(F)F | 6% | 3% | -14 | -12% | 16µM*
O=C1/C(=C\c2ccc(O)c(O)c2)N=C2CCCCCN12 | -7% | -7% | -15 | . | 7.1µM*
O=C(O)c1ccc(/C=N/n2cc(-c3ccccc3)[nH]c2=S)cc1 | 10% | -1% | 1 | . | 28µM*
